GPR151 activ – activators of human GPR151, primary screen, cell-based, PathHunter beta-arrestin, luminescence; actives 1% (n = 650,000); AID 1508602, 2020; PathHunter beta-arrestin GPR151 cells; activation, % at 11.2 µM; in the data active = activation above about 4.9%
MITF primary – MITF inhibitors, primary screen, biochemical, AlphaScreen, human; AlphaScreen MITF homodimerization, bead proximity signal; inhibition, % at 2.6 µM; actives 0.91% (n = 650,000); in the data active = inhibition above about 50%
TEAD-YAP inh – TEAD-YAP interaction inhibition, primary screen, TEAD-YAP interaction inhibitor project, luminescence, HEK-TIYL cells | TEAD-Gal4/YAP UAS-luciferase luminescence | inhibition, % at 9.12 µM | actives 1.4% (n = 640,000) | AID 1259422, 2018; in the data active = inhibition above about 32%
FBW7 activator – FBW7 E3 ligase activators, primary screen, biochemical, AlphaScreen, human. AlphaScreen FBW7–phospho-cyclin E peptide binding, activator screen. actives 0.13% (n = 650,000). AID 1259310, 2017. normalized activity (activation), % at 26.1 µM. F-box/WD repeat-containing protein 7 (Homo sapiens), Q969H0; in the data active = normalized activity above about 1.9%;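 note: purified mutant Fbw7 with reduced substrate affinity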
Target sequence (Q969H0 whole entry, looked up): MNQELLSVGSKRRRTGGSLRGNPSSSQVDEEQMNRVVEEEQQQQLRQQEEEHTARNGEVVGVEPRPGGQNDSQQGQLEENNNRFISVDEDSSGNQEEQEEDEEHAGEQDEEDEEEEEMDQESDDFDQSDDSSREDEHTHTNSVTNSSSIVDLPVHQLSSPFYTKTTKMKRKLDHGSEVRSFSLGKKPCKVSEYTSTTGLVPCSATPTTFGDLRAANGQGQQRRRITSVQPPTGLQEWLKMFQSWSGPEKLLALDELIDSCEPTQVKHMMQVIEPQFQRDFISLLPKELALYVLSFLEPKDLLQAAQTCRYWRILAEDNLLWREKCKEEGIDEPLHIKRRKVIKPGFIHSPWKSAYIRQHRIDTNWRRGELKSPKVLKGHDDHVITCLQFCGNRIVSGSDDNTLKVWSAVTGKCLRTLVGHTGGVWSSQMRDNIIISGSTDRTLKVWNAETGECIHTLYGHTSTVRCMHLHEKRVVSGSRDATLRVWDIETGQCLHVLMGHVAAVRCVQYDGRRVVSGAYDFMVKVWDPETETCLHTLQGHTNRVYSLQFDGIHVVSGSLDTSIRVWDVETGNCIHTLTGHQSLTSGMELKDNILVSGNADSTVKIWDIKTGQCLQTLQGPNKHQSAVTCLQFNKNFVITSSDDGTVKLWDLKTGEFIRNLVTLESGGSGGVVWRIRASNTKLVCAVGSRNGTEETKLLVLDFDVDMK
MITF inh conf – MITF inhibitors, retest of hits, confirmation, biochemical, AlphaScreen, triplicate; shares compounds with MITF primary; AlphaScreen MITF homodimerization, biotin/His-MITF beads; inhibition, % at 2.6 µM; actives 16% (n = 4,700); AID 1259372, 2018;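 active = inhibition above a cutoff derived from the DMSO control wells, cut at about 28% in these data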;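 note: inhibitors lower the bead chemiluminescence by keeping MITF from dimerizing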
AlphaScreen DR – AlphaScreen optical interference compounds, dose response, counter-screen, biochemical, HTS | shares compounds with MITF primary | AlphaScreen optical interference counterscreen, cell-free | IC50, µM | actives 6% (n = 480) | AID 1259373, 2018; call rule not given here
AlphaScreen intf2 – AlphaScreen optical interference compounds, counter-screen for MITF inhibitor project, biochemical, triplicate | actives 7.6% (n = 4,700) | shares compounds with MITF primary | LysRS AlphaScreen counterscreen, signal interference | inhibition, % at 2.6 µM;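 active = inhibition above a cutoff derived from the DMSO control wells, cut at about 30% in these data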
Numbers stand for hits; – = inactive; · = not tested or not shown. In the library only some 3.4% were active in any assay of this set; here they are far more common.

SMILES	GPR151 activ	MITF primary	TEAD-YAP inh	FBW7 activator	MITF inh conf	AlphaScreen intf2	others
COc1cc(NC(=O)C2COc3ccccc3C2)ccc1-c1cn[nH]c1 (stereo unspecified)	–	–	–	–	·	·
C#CCn1cnc2c(nnn2-c2cc(C)cc(C)c2)c1=O	–	–	–	–	·	·
O=C1N(Cc2cccnc2)C[C@@H]2C[C@@H](c3ccc(Oc4ncccn4)cc3)N3CCC[C@@]123	–	–	–	–	·	·
Oc1ccc(CNc2cccc(Cl)c2)c2cccnc12	–	52	–	–	107	100
CCN1C=CC(=C(/C=C2\C=CC=CC2=O)CS(=O)(=O)O)C=C1	–	65	–	–	–	–
CCN1CCN(CCCOc2ccc(C)cc2Br)CC1	–	62.9	–	–	–	–
CCCCOc1ccc(C(=O)N/C(=C/c2ccco2)C(=O)O)cc1	–	50.6	–	–	64.2	–	AlphaScreen DR=–
CCOc1ccc(C2C(C#N)=C(N)OC3=C2C(=O)CCC3)cc1 (stereo unspecified)	–	54	–	–	–	–
O=C(Cn1cc(C(=O)c2ccco2)c2ccccc21)NCc1cccnc1	–	67	–	–	62	–	AlphaScreen DR=–
O=[N+]([O-])c1ccccc1S(=O)(=O)N1CCN(Cc2ccccc2Br)CC1	–	65	–	–	–	–
COc1ccccc1OCC(=O)Nc1ccc(Br)cc1F	–	–	–	–	·	·
COc1cc(/C=C2\N=C(c3ccc(F)cc3)OC2=O)ccc1OCc1ccccc1Cl	–	73.2	–	–	–	–
COc1ccc2cc(C(=O)Nc3ccccc3F)c(=N)oc2c1	–	–	–	–	·	·
C/C(=N\NC(=O)CNc1cccc(C)c1)c1cccc(Br)c1	–	–	–	–	·	·
Cc1cccc(C(C)(C)C)c1OCCCN1CCN(C)CC1	–	68	–	–	–	–
OC(CNCc1ccccn1)c1ccccc1 (stereo unspecified)	–	54.0	–	–	–	43.4
COC(=O)C1=CN(Cc2ccc(F)cc2)C=C(C(=O)OC)C1c1ccccc1Cl	–	–	–	–	·	·
O=C1NCCCC2c3cc(O)ccc3OC12N1CCCCC1 (stereo unspecified)	–	–	–	–	·	·
CCN1CCN(CC(=O)NCc2ccco2)CC1	–	80	–	–	–	–
Cc1ccc(C)c(NS(=O)(=O)c2c[nH]c(=O)[nH]c2=O)c1	–	–	–	–	·	·
Cc1c(-c2ccccc2)c(=O)oc2ccc(O)cc12	–	80	–	–	–	–
O=C1C[C@@H](c2ccccc2)Oc2cc(O)cc(O)c21	–	–	–	–	·	·
CC(=O)c1ccc(NC(=O)c2nccnc2C(=O)O)cc1	–	–	–	–	·	·
COc1cc(CN2CCC(C(=O)NC3CCCC3)CC2)ccc1O	–	59.6	–	–	–	–
O=C(N1CCN(Cc2ccccc2)CC1)C12CC3CC(CC(O)(C3)C1)C2	–	53	–	–	–	–
SMILES	GPR151 activ	MITF primary	TEAD-YAP inh	FBW7 activator	MITF inh conf	AlphaScreen intf2	others
COCCn1c2c(=O)n(C)c(=O)n(C)c2n2c(-c3ccc(C)cc3)nnc12	–	–	–	–	·	·
COc1ccc(CCNC(=O)CSc2nc3ccsc3c(=O)n2-c2ccccc2)cc1OC	–	–	–	–	·	·
Clc1ccc(-n2ncc3c(N4CCN(c5ccc(Cl)c(Cl)c5)CC4)ncnc32)cc1	–	–	–	–	·	·
Cc1c(C(=O)NCCC2=CCCCC2)sc2ncnc(N3CCN(c4ccccc4F)CC3)c12	–	–	–	–	·	·
Clc1ccc(-c2cn3ccccc3n2)cc1	–	–	–	–	·	·
COc1ccc(/C=N/NC(=O)CCC(=O)Nc2ccc(Cl)cc2C)cc1OC	–	–	–	–	·	·
COc1cc2nc(-c3c(C)noc3C)nc(Nc3cc(OC)c(OC)c(OC)c3)c2cc1OC	–	–	–	–	·	·
Cc1ccc(S(=O)(=O)N2CCN(Cc3cccnc3)CC2)cc1	–	83	–	–	–	–
COc1ccc(CN[C@H]2C[C@H]3C(=O)N[C@H](C)C(=O)N3C2)cc1	–	–	–	–	·	·
O=S1(=O)CCC(N2COc3c(cc(Cl)c4cccnc34)C2)C1 (stereo unspecified)	–	54.8	–	–	39.4	91.2
CC1CCN(CC(=O)Nc2ccc(N3CCCC3)cc2)CC1	–	55	–	–	–	–
O=C(/C=C/c1ccco1)Nc1c[nH]c(=O)[nH]c1=O	–	52	–	–	32	–	AlphaScreen DR=–
C=CCNCCC1CCC(=O)N1Cc1ccc(C)o1 (stereo unspecified)	–	–	–	–	·	·
CC1(C)CC(=NNC(=O)c2ccncc2)CC(C)(C)N1	–	–	–	–	·	·
CCN1CCN(CCCCOc2ccc(C)cc2C)CC1	–	59.0	–	–	–	–
Cc1ccccc1OCCOCCN1CCN(C)CC1	–	73	–	–	–	–
CCN(CC)C(=O)C(Cc1c[nH]c2ccccc12)NC(=O)OCc1ccccc1 (stereo unspecified)	–	–	–	–	·	·
COc1cccc(-c2cn3nc(C)c(C)nc3n2)c1	–	–	–	–	·	·
Cn1c(=O)[nH]c(=O)c2c1nc(NCc1ccccc1)n2Cc1ccccc1	–	–	–	–	·	·
O=c1oc(-c2cccc([N+](=O)[O-])c2)nc2c(Br)cc(Br)cc12	–	–	–	–	·	·
O=C(c1ccsc1)N1CCOc2ccc(CN3CCN(c4ccccc4)CC3)cc2C1	–	72.6	–	–	–	–
O=C(O)CC(CCc1ccccc1)CC(=O)O	–	61	–	–	–	–
COc1ccc(COCC(O)CN2CCN(CCc3ccccn3)CC2)cc1 (stereo unspecified)	–	78	–	–	–	–
COc1ccc(OC)c(CN2CCN(Cc3cccc(Cl)c3)CC2)c1	–	72.9	–	–	–	–
CS(=O)(=O)N(CC(=O)Nc1ccc(Cl)c(Cl)c1)c1ccc2c(c1)OCO2	–	–	–	–	·	·
SMILES	GPR151 activ	MITF primary	TEAD-YAP inh	FBW7 activator	MITF inh conf	AlphaScreen intf2	others
O=[N+]([O-])c1ccc(S(=O)(=O)N2CCN(CCCc3ccccc3)CC2)cc1	–	56	–	–	–	–
O=C(NCC(=O)N1CCC(Cn2cnc3ccccc32)CC1)c1ccccc1	–	55.7	–	–	–	–
COc1ccc(CN2CCN(Cc3ccco3)CC2)cc1	–	70.9	–	–	–	–
COc1cccc(-n2c(=S)sc3c(=O)n(-c4ccccc4)c(SCC(=O)C(C)(C)C)nc32)c1	–	–	–	–	·	·
Fc1ccc(CN2CCC(N3CCOCC3)CC2)cc1	–	61	–	–	–	–
CCCCOc1ccc(OCCOCCN2CCN(CC)CC2)cc1	–	65.3	–	–	–	–
COc1ccc(-c2c(NC(=O)CN3CCCC(C)C3)oc3ccccc3c2=O)cc1OC (stereo unspecified)	–	91.2	–	–	–	–
COc1ccc(/C=C2/N=C(c3ccc(C)c([N+](=O)[O-])c3)OC2=O)cc1OC	–	–	–	–	·	·
Cc1ccccc1Cn1c(CN2CCCCC2)nc2c1c(=O)n(C)c(=O)n2C	–	–	–	–	·	·
CN1CCCN(Cc2coc3c(Cl)cc(Cl)cc3c2=O)CC1	–	55.3	–	–	–	–
C/C=C/c1ccc(OCCCCN2CCN(CC)CC2)c(OC)c1	–	74.2	–	–	–	–
